PubChem BioAssay (EPA / NIEHS)
Active and inactive are the calls of the source. Rule for the calls: active = hit-call score of the fitted dose curve at least 0.9, where 1 is the maximum; inactive = score below 0.9.

How the values were obtained:
[1] = read-out: Cytochrome P450 (CYP1A1), CYP1A1 (gene 1543); assay: LTEA_HepaRG_CYP1A1: Life Technologies and Expression Analysis (LTEA) Assay for Cytochrome P450 (CYP1A1) using HepaRG (AID 2283454); conditions: mRNA level, 48 h; actives raise or lower the signal
Outline: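 Induction of CYP1A1 mRNA in a human hepatic cell line was measured 48 h after dosing, with 1 mM phenobarbital as induction positive control and 0.5% DMSO vehicle as baseline for bidirectional curve fitting.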

[2] = read-out: CFLAR gene, CFLAR (gene 8837); assay: LTEA_HepaRG_CFLAR: Life Technologies and Expression Analysis (LTEA) Assay for CFLAR gene using HepaRG (AID 2283455); conditions: mRNA level, 48 h; actives raise or lower the signal
Outline: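 Gain- or loss-of-signal changes in CFLAR transcript were fitted bidirectionally relative to 0.5% DMSO. Cells (HepaRG, duplicate wells) were dosed for 48 h across eight half-log concentrations topping at 100 uM; quantitation by TaqMan qRT-PCR.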

[3] = read-out: Forkhead box O1 (FOXO1), FOXO1 (gene 2308); assay: LTEA_HepaRG_FOXO1: Life Technologies and Expression Analysis (LTEA) Assay for Forkhead box O1 (FOXO1) using HepaRG (AID 2283456); conditions: mRNA level, 48 h; actives raise or lower the signal
Outline: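 Using one lot of HepaRG hepatic cells kept in 0.5% DMSO, the team applied test chemicals in duplicate, half-log dilutions from 100 uM, for 48 h. Expression, normalised to ACTB/GAPDH/POLR2A, was compared with vehicle in either direction.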

[4] = read-out: growth arrest and DNA damage 45 (GADD45A), GADD45A (gene 1647); assay: LTEA_HepaRG_GADD45A: Life Technologies and Expression Analysis (LTEA) Assay for growth arrest and DNA damage 45 (GADD45A) using HepaRG (AID 2283458); conditions: mRNA level, 48 h; actives raise or lower the signal
Outline: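 HepaRG, 48 h exposure, 8 conc. (top 100 uM, half-log steps), 0.5% DMSO vehicle, duplicates. Read-out: qRT-PCR mRNA level, housekeeping-normalized (ACTB/GAPDH/POLR2A). Curves fit bidirectionally vs DMSO baseline.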

[5] = read-out: Forkhead box O3 (FOXO3), FOXO3 (gene 2309); assay: LTEA_HepaRG_FOXO3: Life Technologies and Expression Analysis (LTEA) Assay for Forkhead box O3 (FOXO3) using HepaRG (AID 2283459); conditions: mRNA level, 48 h; actives raise or lower the signal
Outline: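 Gene-expression endpoint: FOXO3 transcript level by qRT-PCR in HepaRG cultures treated 48 h with chemicals up to 100 uM (half-log, 0.5% DMSO vehicle).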

[6] = read-out: ABC Transporter (ABCB1), ABCB1 (gene 5243); assay: LTEA_HepaRG_ABCB1: Life Technologies and Expression Analysis (LTEA) Assay for ABC Transporter (ABCB1) using HepaRG (AID 2283460); conditions: mRNA level, 48 h; actives raise or lower the signal
Outline: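 Human liver HepaRG line treated 48 h with up to 100 uM compound (eight half-log points, 0.5% DMSO); ABCB1 mRNA change fitted bidirectionally against DMSO controls.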

[7] = read-out: growth arrest and DNA damage 45 (GADD45B), GADD45B (gene 4616); assay: LTEA_HepaRG_GADD45B: Life Technologies and Expression Analysis (LTEA) Assay for growth arrest and DNA damage 45 (GADD45B) using HepaRG (AID 2283461); conditions: mRNA level, 48 h; actives raise or lower the signal
Outline: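 Values are bidirectional concentration-response fits against 0.5% DMSO controls. Underlying data: qRT-PCR mRNA levels in human HepaRG liver cells treated 48 h in serum-free induction medium, eight concentrations topping at 100 uM.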

[8] = read-out: ABC Transporter (ABCC3), ABCC3 (gene 8714); assay: LTEA_HepaRG_ABCC3: Life Technologies and Expression Analysis (LTEA) Assay for ABC Transporter (ABCC3) using HepaRG (AID 2283462); conditions: mRNA level, 48 h; actives raise or lower the signal
Outline: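 Differentiated HepaRG liver cells receive test chemicals at eight concentrations (max 100 uM) for 48 h. Expression of ABCC3 is quantified by qRT-PCR against ACTB, GAPDH and POLR2A, and activity is fitted in both directions against the DMSO control.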

[9] = read-out: ABC Transporter (ABCB11), ABCB11 (gene 8647); assay: LTEA_HepaRG_ABCB11: Life Technologies and Expression Analysis (LTEA) Assay for ABC Transporter (ABCB11) using HepaRG (AID 2283463); conditions: mRNA level, 48 h; actives raise or lower the signal
Outline: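 Using HepaRG cultures held in 0.5% DMSO, chemicals were tested at half-log dilutions from 100 uM for 48 h. Induction or suppression of ABCB11 mRNA, normalized to ACTB, GAPDH and POLR2A, was fitted bidirectionally against vehicle.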

[10] = read-out: ABC Transporter (ABCC2), ABCC2 (gene 1244); assay: LTEA_HepaRG_ABCC2: Life Technologies and Expression Analysis (LTEA) Assay for ABC Transporter (ABCC2) using HepaRG (AID 2283464); conditions: mRNA level, 48 h; actives raise or lower the signal
Outline: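 Gene expression of ABCC2 was determined by qRT-PCR in HepaRG cells exposed 48 h to chemicals (highest 100 uM, half-log dilutions). Activity was fitted in both directions relative to 0.5% DMSO vehicle.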

[11] = read-out: Broad substrate specificity ATP-binding cassette transporter ABCG2 (Homo sapiens) (UniProt Q9UNQ0); assay: LTEA_HepaRG_ABCG2: Life Technologies and Expression Analysis (LTEA) Assay for ABC Transporter (ABCG2) using HepaRG (AID 2283465); conditions: mRNA level, 48 h; actives raise or lower the signal
Outline: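 Gene expression of ABCG2 in HepaRG liver cells is quantified by qRT-PCR following 48 h exposure across an eight-point series topping at 100 uM. Values come from bidirectional fitting relative to DMSO vehicle.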

[12] = read-out: ATP-citrate lyase (ACLY), ACLY (gene 47); assay: LTEA_HepaRG_ACLY: Life Technologies and Expression Analysis (LTEA) Assay for ATP-citrate lyase (ACLY) using HepaRG (AID 2283466); conditions: mRNA level, 48 h; actives raise or lower the signal
Outline: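 ACLY expression changes in human HepaRG liver cells are quantified by qRT-PCR after 48 h exposure to test chemicals (maximum 100 uM, half-log steps). Values are fitted in both directions relative to 0.5% DMSO vehicle.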

[13] = read-out: Peroxisomal acyl-coenzyme A oxidase 1 (ACOX1) gene, ACOX1 (gene 51); assay: LTEA_HepaRG_ACOX1: Life Technologies and Expression Analysis (LTEA) Assay for Peroxisomal acyl-coenzyme A oxidase 1 (ACOX1) gene using HepaRG (AID 2283467); conditions: mRNA level, 48 h; actives raise or lower the signal
Outline: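 Human HepaRG hepatic cultures, 48 h treatment with test chemicals up to 100 uM. ACOX1 expression read by qRT-PCR relative to 0.5% DMSO vehicle.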

[14] = read-out: Alkaline Phosphatase, Placental (ALPP) gene, ALPP (gene 250); assay: LTEA_HepaRG_ALPP: Life Technologies and Expression Analysis (LTEA) Assay for Alkaline Phosphatase, Placental (ALPP) gene using HepaRG (AID 2283468); conditions: mRNA level, 48 h; actives raise or lower the signal;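 for AC50: ALPP transcript by TaqMan qRT-PCR normalized to ACTB GAPDH and POLR2A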
Outline: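 Expression of ALPP was quantified by qRT-PCR against three housekeeping genes in human HepaRG cultures treated for 48 h with an eight-point concentration series up to 100 uM. Activity in either direction was fitted relative to 0.5% DMSO.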

[15] = read-out: Bcl-2 (BAD) gene, BAD (gene 572); assay: LTEA_HepaRG_BAD: Life Technologies and Expression Analysis (LTEA) Assay for Bcl-2 (BAD) gene using HepaRG (AID 2283469); conditions: mRNA level, 48 h; actives raise or lower the signal
Outline: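 Activity values reflect up- or down-regulation of BAD mRNA in human HepaRG hepatic cells treated 48 h in serum-free medium, with eight-point half-log dosing capped at 100 uM and 0.5% DMSO vehicle.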

[16] = read-out: Bcl-2 (BAX) gene, BAX (gene 581); assay: LTEA_HepaRG_BAX: Life Technologies and Expression Analysis (LTEA) Assay for Bcl-2 (BAX) gene using HepaRG (AID 2283470); conditions: mRNA level, 48 h; actives raise or lower the signal
Outline: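 qRT-PCR read-out of BAX mRNA, normalized to three housekeeping genes, after 48 h chemical exposure of human HepaRG cells in serum-free induction medium; eight-point half-log series, top 100 uM, 0.5% DMSO vehicle; bidirectional fit versus DMSO.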

[17] = read-out: Alpha-fetoprotein (AFP) gene, AFP (gene 174); assay: LTEA_HepaRG_AFP: Life Technologies and Expression Analysis (LTEA) Assay for Alpha-fetoprotein (AFP) gene using HepaRG (AID 2283472); conditions: mRNA level, 48 h; actives raise or lower the signal;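 for AC50: AFP transcript by TaqMan qRT-PCR normalized to ACTB GAPDH and POLR2A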
Outline: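 qRT-PCR (Fluidigm TaqMan) readout of AFP transcript, normalized to three housekeeping genes, fitted bidirectionally against 0.5% DMSO baseline. HepaRG cells received chemicals for 48 h in serum-free induction medium, top concentration 100 uM, half-log steps.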

BCL2L11 (gene 10018) = assay: LTEA_HepaRG_BCL2L11: Life Technologies and Expression Analysis (LTEA) Assay for Bcl-2 (BCL2L11) gene using HepaRG (AID 2283473); conditions: mRNA level, 48 h; actives raise or lower the signal
Outline: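 Cells were plated, cultured 48 h, switched to serum-free induction medium, then dosed in duplicate for 48 h at eight half-log concentrations up to 100 uM. Lysates underwent RNA isolation and TaqMan qRT-PCR; gain or loss versus DMSO was fitted.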

[18] = CEETOX_H295R_TESTO: CeeTox H295R High-throughput Steroidogenesis Assay for Testosterone (TESTO) (AID 2283457); conditions: actives raise or lower the signal
Outline: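 Testosterone synthesis is assessed in human adrenocortical H295R cells after 48 h of chemical exposure, using HPLC-MS/MS of extracted medium. Activity is fitted in both directions against DMSO control.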

[19] = read-out: adenosine kinase (ADK) gene, ADK (gene 132); assay: LTEA_HepaRG_ADK: Life Technologies and Expression Analysis (LTEA) Assay for adenosine kinase (ADK) gene using HepaRG (AID 2283471); conditions: mRNA level, 48 h; actives raise or lower the signal
Outline: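 Differentiated HepaRG cells dosed 48 h in serum-free induction medium, 0.5% DMSO vehicle, eight half-log concentrations from 100 uM, in duplicate. ADK mRNA by TaqMan qRT-PCR normalised to ACTB, GAPDH, POLR2A; bidirectional fit versus DMSO.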

Measured: AC50

Sequence of Broad substrate specificity ATP-binding cassette transporter ABCG2 (Homo sapiens) (Q9UNQ0 whole entry, looked up): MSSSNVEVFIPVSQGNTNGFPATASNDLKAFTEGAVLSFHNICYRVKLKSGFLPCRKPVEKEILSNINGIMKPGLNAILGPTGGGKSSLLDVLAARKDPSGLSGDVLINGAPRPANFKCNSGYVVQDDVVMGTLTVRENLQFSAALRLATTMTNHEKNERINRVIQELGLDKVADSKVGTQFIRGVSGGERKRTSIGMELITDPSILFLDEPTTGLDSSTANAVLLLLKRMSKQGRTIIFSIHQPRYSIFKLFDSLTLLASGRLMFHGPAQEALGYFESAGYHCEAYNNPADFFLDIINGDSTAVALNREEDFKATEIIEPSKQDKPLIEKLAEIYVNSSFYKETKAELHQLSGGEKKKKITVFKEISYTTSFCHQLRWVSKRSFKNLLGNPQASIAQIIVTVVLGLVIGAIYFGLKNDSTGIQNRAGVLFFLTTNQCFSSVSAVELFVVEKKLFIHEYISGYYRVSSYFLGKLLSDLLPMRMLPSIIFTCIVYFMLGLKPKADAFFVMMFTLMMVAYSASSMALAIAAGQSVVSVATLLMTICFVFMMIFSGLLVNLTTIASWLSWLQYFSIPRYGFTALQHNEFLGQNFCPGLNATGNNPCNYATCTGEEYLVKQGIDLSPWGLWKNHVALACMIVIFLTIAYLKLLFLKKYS

CN(C)CCCN(C)CCCN(C)C
not listed: [18] | [19]
inactive: all other assays above

COC(=O)CCCC(=O)OC
active: [8] 0.263 µM
not listed: [18] | [19]
inactive: all other assays above

O=C1OC(c2ccc(O)cc2)(c2ccc(O)cc2)c2ccccc21
active: [1] 50 µM | [2] 76.4 µM | [3] 50 µM | [5] 50 µM | [9] 69.8 µM | [11] 79.2 µM | [17] 77.4 µM
not listed: [6] | [13] | [19]
inactive: all other assays above

CCCCOC(=O)CCCCC(=O)OCCCC
active: [1] 50 µM
not listed: [6] | [18]
inactive: all other assays above

CCOCCOCCO
not listed: [6] | [18]
inactive: all other assays above

CC1=C(C)S(=O)(=O)CCS1(=O)=O
active: [1] 50 µM | [5] 14.7 µM | [7] 88.8 µM | [8] 0.171 µM | [9] 81 µM | [16] 50 µM | [17] 80.3 µM
not listed: [6] | [13] | [19]
inactive: all other assays above

N[C@@H](Cc1c[nH]c2ccccc12)C(=O)O
active: [1] 10.9 µM
not listed: [13] | [18] | [19]
inactive: all other assays above

CC(N)=O
active: [4] 0.256 µM
not listed: [18]
inactive: all other assays above

CCC(C)N(C)C(=O)c1cc2ccccc2c(-c2ccccc2Cl)n1 (stereo unspecified)
active: [1] 37.7 µM | [6] 5.38 µM | [10] 7.48 µM | [11] 4.44 µM | [17] 31.8 µM | BCL2L11 (gene 10018) 31.8 µM
not listed: [4]
inactive: all other assays above

OCC(O)CO
not listed: [13] | [18] | [19]
inactive: all other assays above

CC(=O)O[C@]1(C(C)=O)CC[C@H]2[C@@H]3C=C(Cl)C4=CC(=O)[C@@H]5C[C@@H]5[C@]4(C)[C@H]3CC[C@@]21C
active: [2] 50 µM | [3] 50 µM | [4] 50 µM | [10] 50 µM | [13] 29.2 µM | [16] 50 µM | [17] 50 µM
not listed: [6] | [18]
inactive: all other assays above

O=NO
not listed: [13] | [18]
inactive: all other assays above

CSc1ccc(Oc2ccc(S(N)(=O)=O)cc2CN(C)C)cc1C
active: [1] 69.8 µM | [8] 81.5 µM | [9] 84.6 µM | [14] 54.5 µM | [17] 75 µM
not listed: [13] | [18] | [19]
inactive: all other assays above

CCN(CC)CCOc1ccc(C(=C(Cl)c2ccccc2)c2ccccc2)cc1
active: [6] 79.9 µM | [9] 24.9 µM | [10] 67.3 µM | [14] 22.6 µM | [17] 17.9 µM | BCL2L11 (gene 10018) 76.5 µM
not listed: [4] | [13]
inactive: all other assays above

CC(=O)CC(c1ccccc1)c1c(O)c2ccccc2oc1=O (stereo unspecified)
active: [12] 50 µM
not listed: [13] | [18] | [19]
inactive: all other assays above
